FLuc counter = firefly luciferase modulation, counter-screen for miR-21 project | P08659 | purified FLuc, Km substrates, luminescence inhibition | Potency, µM (titrated, usually from 57.5 µM), for the others: at the top dose activity change, negative = inhibition, hits mostly inhibitors | actives 6.9% (n = 360,000) | AID 588342;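 also: plate controls were vehicle for no effect and reference inhibitor for full effect; nearly all actives have a fitted effect of over 55% in size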
Target sequence (P08659 whole entry, looked up): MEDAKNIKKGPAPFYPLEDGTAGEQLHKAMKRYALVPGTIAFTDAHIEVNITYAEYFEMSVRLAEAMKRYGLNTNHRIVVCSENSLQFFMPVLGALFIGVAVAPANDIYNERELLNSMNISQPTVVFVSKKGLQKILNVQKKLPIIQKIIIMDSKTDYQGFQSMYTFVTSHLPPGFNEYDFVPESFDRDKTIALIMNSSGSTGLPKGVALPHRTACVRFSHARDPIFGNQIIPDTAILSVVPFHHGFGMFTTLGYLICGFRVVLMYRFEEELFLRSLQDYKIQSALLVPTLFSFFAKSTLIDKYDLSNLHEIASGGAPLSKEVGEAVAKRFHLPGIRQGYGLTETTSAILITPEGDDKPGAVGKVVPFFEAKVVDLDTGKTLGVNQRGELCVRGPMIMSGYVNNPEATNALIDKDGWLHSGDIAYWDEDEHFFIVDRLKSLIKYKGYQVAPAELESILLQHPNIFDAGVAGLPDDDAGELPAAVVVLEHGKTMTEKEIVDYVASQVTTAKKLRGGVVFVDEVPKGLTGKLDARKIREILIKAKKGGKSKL
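Biochemical qHTS of compounds, final roughly 60 µM downward over six points, against 10 nM purified firefly luciferase using Km concentrations of substrates (10 uM D-luciferin, 10 uM ATP) in Tris acetate pH 7.5 buffer; luminescence output.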
SMN2 splice enh = SMN2 splice variant enhancement. HEK293 SMN2-luciferase splicing reporter, luminescence, 30-36 h. Potency, µM (titrated, usually from 46.1 µM), for inactives: at the highest dose activity change, positive = activation, usual class: activators. actives 2.8% (n = 210,000); also: % of control where 0% means no effect; nearly all actives have a fitted effect of over 55% in size
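HEK293 cells carry an SMN2 minigene-luciferase reporter in which exon 7 inclusion puts luciferase in frame. Cells were seeded at 2000 cells/well, attached for 10-12 hours, then exposed to compounds for 30-36 hours at 37C before ONE-Glo luminescence.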
ELG1 genotoxic = inducers of genotoxicity in HEK293T ELG1-luciferase cells. HEK293T ELG1-luciferase reporter, luminescence, 16 h. Potency, µM (titrated, usually from 46 µM), without a hit: at the top dose activity change, positive = activation, actives largely listed as activators. actives 1.3% (n = 330,000). AID 504466; also: % of control where 0% means no effect; nearly all actives have a fitted effect of over 60% in size
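HEK293T cells expressing luciferase-tagged ELG1 were treated with compound or DMSO for 16 hr at 37°C. Luciferase activity was then read after 30 min with ONE-Glo at room temperature; rising signal flags genetic stress.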
Rab9 promoter act = Rab9 promoter activation; actives 2.8% (n = 320,000); Huh7 Rab9 promoter-luciferase reporter, luminescence, 24 h; Potency, µM (top dose mostly 9.22 µM), inactives show at the highest dose activation, negative = inhibition, usual class: activators; also: % of control where 0% means no effect; nearly all actives have a fitted effect of over 60% in size
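Quantitative HTS format; Huh7 Rab9-luciferase reporter cells (1500/well) receive compound 2 h post-plating, incubate 24 h at 37 °C, then get luciferase reagent for 10 min before luminescence reading.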
NPC1 prom act = activates the NPC1 promoter; Potency, µM (titrated, usually from 9.22 µM), for inactives: top-dose activation, actives largely listed as activators; actives 2.4% (n = 320,000); Huh7 NPC1 promoter luciferase reporter, 24 h; also: % of control where 0% means no effect; nearly all actives have a fitted effect of over 60% in size
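Compounds in DMSO were transferred onto Huh7 NPC1-luciferase reporter cells pre-incubated 2 h; after 24 h at 37 °C, Amplite reagent was dispensed and luminescence recorded 10 min later.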
An asterisk follows results filed as active; ? = inconclusive; nt = no result given; [ ] = another dose, or the depositor's remark. Sampled rows, rich in hits. Any-hit rate of the full collection: about 7.4%. Calls follow the shape of the dose curve; as a rule, active = well fitted curve in the direction sought with a large enough effect; inconclusive = small, poorly fitted or top-dose-only effect, or another doubt; inactive = no such curve, though single readings can be large; an effect the other way counts as inactive or inconclusive. Potency is read from the fitted curve at half-maximal effect.

SMILES | FLuc counter | SMN2 splice enh | ELG1 genotoxic | Rab9 promoter act | NPC1 prom act
COc1ccc(NC(=O)Nc2nc3ccccc3s2)cc1 | 2.39µM* | nt | ? | 1.58µM* | 1.78µM*
O=C(C1CCN(S(=O)(=O)c2ccc(F)cc2)CC1)N1CCOCC1 | 0.1% | 2.5% | 0.3% | -4.0% | 8.7%
CCC(=O)N1CCc2cc(Br)cc(S(=O)(=O)N3CCN(c4cccc(Cl)c4)CC3)c21 | 1.2% | -2.8% | nt | nt | nt
O=C(O)c1ccccc1NN=C1CCCCC1 | 10.7µM* | nt | ? | ? | ?
O=C(O)c1cc(-c2ccc(/C=C3\NC(=O)N(c4ccc(Cl)cc4)C3=O)o2)ccc1Cl | 19µM* | -3.1% | 0.3% | -1.1% | -2.9%
COc1ccc(-c2csc(Nc3cccnc3)n2)cc1 | 6.01µM* | 6.7% | nt | nt | nt
O=C(COc1cccc2cccnc12)Nc1nccs1 | 12µM* | ? | ? | 3.98µM* | ?
CC(=O)Nc1ccc(NC(=O)CSc2ccc3nnc(-c4ccccn4)n3n2)cc1 | 3.3% | nt | 9.3% | 0.7% | -3.1%
CN(C)c1ccc(CNC(=O)c2ccc(Cn3c(SCc4ccccc4)nc4cccnc43)cc2)cc1 | 2.69µM* | 6.0% | nt | nt | nt
Cc1ccc(OCC(=O)Nc2ccon2)c([N+](=O)[O-])c1 | 8.49µM* | nt | 10.3µM* | 3.16µM* | 3.16µM*
CC(=O)N1c2ccccc2C(=O)C1N(C)c1ccc(C)cc1 (stereo unspecified) | -6.7% | nt | 2.4% | 13.0% | -3.3%
FC(F)(F)c1cccc(-c2ccc(-c3csnn3)o2)c1 | 16.9µM* | -15.5% | 13.9% | ? | 10.0%
O[C@@H](c1cc([C@@]23C[C@H]4CC[C@@H]2C[C@H](C4)C3)nc2c(Cl)cc(Cl)cc12)C1CCCCN1 (stereo partly specified) | nt | 0.7%[9.22 µM] | nt | nt | nt
O=C(N/N=C/c1cccs1)c1ccc2c(c1)OCO2 | 2.69µM* | 12.6µM* | 9.2µM* | 1.26µM* | 2.51µM*
CC(C)Oc1ccc(CNC(=O)c2ccc3c(c2)N(Cc2ccc(F)cc2)CCS3)cc1 | 1.9% | -14.4% | nt | nt | nt
O=C(NC1CCCCCC1)c1ccc(OCC2CCCO2)cc1 (stereo unspecified) | 12µM* | 12.6µM* | ? | 2µM* | ?
CCC(=O)Nc1cccc(-c2csc(-c3ccccc3)n2)c1 | 15.1µM* | ? | 7.6% | 21.6% | 20.2%
N/C(=N\OCc1ccc([N+](=O)[O-])cc1)c1ccccn1 | 0.379µM* | 0.794µM* | 0.082µM* | ? | ?
COc1ccc(NC(=O)c2ccc(N(C)S(C)(=O)=O)cc2)cc1OC | -10.3%[2.3 µM] | 16.4% | 0.9% | 10.8% | 7.9%
COc1ccc2c(c1)c(=O)oc1cc(OCC(=O)NCC3CCC(C(=O)O)CC3)ccc12 (stereo unspecified) | 10.7µM* | nt | 11.4% | 1.3% | 10.6%
Cc1ccc(OCC(=O)O/N=C(\N)c2ccncc2)cc1C | ? | nt | 17.5% | ? | 16.6%
CCNC(=O)C12CCC(C)(c3nc4cc(C)c(C)cc4nc31)C2(C)C (stereo unspecified) | 2.7% | -8.2% | 1.9% | -8.2% | -0.7%
CC(C)CNC(=O)c1cc(-c2ccco2)on1 | 13.5µM* | ? | ? | 3.98µM* | 3.98µM*
COc1cc(/C=N/Nc2ccccn2)ccc1OCC(C)C | 2.69µM* | ? | 14.5% | ? | ?
COc1ccc(N2C(=O)c3ccccc3NC2c2ccc(OC)c(COc3ccccn3)c2)cc1 (stereo unspecified) | -2.1% | 12.6µM* | ? | ? | ?
SMILES | FLuc counter | SMN2 splice enh | ELG1 genotoxic | Rab9 promoter act | NPC1 prom act
COc1ccc(C(=O)N2CCC[C@@]3(CCN(c4ccccn4)C3)C2)cc1 | nt | -23.0% | nt | nt | nt
Cc1csc(N/N=C/c2c(F)cccc2Cl)n1 | 13.5µM* | nt | ? | 6.3% | 0.2%
CN(C)c1ccc(NC(=O)CN2C(=O)c3ccccc3C2=O)cc1 | ? | nt | -0.6% | 2.7% | 0.7%
CCCCOc1ccc(C(C)NC(=O)c2cccc(Nc3nc4ccccc4n4nnnc34)c2)cc1 (stereo unspecified) | 4.4% | nt | nt | nt | nt
Cc1ccc(C2(C)NC(=O)N(CC(=O)NNC(=O)c3ccccc3F)C2=O)cc1 (stereo unspecified) | -0.2% | nt | 19.0% | 10.9% | 1.2%
O=C(Nc1nnc(-c2ccncc2)s1)C1CCCO1 (stereo unspecified) | -11.4% | ? | 0.7% | 13.9% | 12.8%
CN(C(=O)C1CCC(=O)N(Cc2ccccc2F)C1)C1CCOCC1 (stereo unspecified) | -6.6% | nt | 5.7% | 9.8% | 4.0%
O=C(NCCc1csc(-c2cccnc2)n1)c1ccc(Cl)cc1 | 9.53µM* | nt | -2.6% | -0.7% | -1.6%
N#Cc1ccccc1COC(=O)c1ccc2c(c1)OCCO2 | 13.5µM* | nt | 17.6% | 25.3% | 6.0%
CC(C)N=Cc1c(O)[nH]c2ccccc12 | 2.6% | -3.7% | 1.2% | -6.9% | 1.9%
Cc1cc(C(=O)NNC(=S)NC(=O)/C=C/c2ccccc2Cl)n[nH]1 | 23.9µM* | 2.0% | -3.3% | 6.0% | 8.8%
Cc1cc(SCC(=O)c2ccccc2)n2ncc(-c3ccccc3)c2n1 | 9.53µM* | nt | 8.6% | 3.55µM* | 5.01µM*
Cc1cccc(NC(=S)NCCc2ccccc2)c1C | -0.3% | nt | -4.8% | 3.3% | 1.3%
Cc1csc2ncc(C(=O)Nc3ccc4c(c3)OCCO4)c(=O)n12 | ? | 4.47µM* | 2.31µM* | 2.24µM* | ?
COc1cc2c(cc1NC(=O)Cc1ccc(C)cc1)oc1ccccc12 | 15.1µM* | 8.91µM* | 12.2% | ? | 20.5%
Nc1nc(-c2ccccc2)cc(N2CCCCC2)n1 | 3.6% | 5.9% | 2.1% | -6.0% | -2.6%
O=c1oc2ccccc2n1CSc1nc2ccccc2s1 | 12µM* | 14.2% | ? | 3.98µM* | 2.82µM*
CCn1ccnc1CN(C)Cc1c(C(=O)N2CCCCCCC2)nc2ccc(Cl)cn12 | 1.5% | nt | 3.9% | 2.1% | -3.2%
CCN(CC)CCNC(=S)Nc1ccc(Cl)cc1 | 0.7% | 24.3% | -0.4% | -15.1% | -3.1%
CN1CCN(c2ccc(NC(=O)COc3ccccc3)cc2Cl)CC1 | 21.3µM* | nt | ? | 3.98µM* | 4.47µM*
Cc1ccccc1NC(=O)COC(=O)Cc1ccsc1 | -3.3% | 0.0% | 0.5% | 11.2% | -0.6%
O=C(NCc1ccccc1Cl)c1ccc2c(c1)NC(=O)C(CS(=O)(=O)Cc1ccc(Cl)cc1)N2 (stereo unspecified) | -0.7% | nt | nt | nt | nt
O=C(Nc1cccc(-c2cn3ccccc3n2)c1)C1CC1 | 13.5µM* | ? | ? | 3.3% | 26.3%
Cc1ccc(-c2cc(C(=O)n3cnc4ccccc43)c3ccccc3n2)cc1C | 3.01µM* | 21.3% | 11.7% | ? | ?
Cc1ccc(NC(=O)Nc2ccc3c(c2)CCC3)c(C)c1 | 4.0% | nt | 8.3% | 7.9% | -1.6%
CC(=O)Nc1c(O)nc(SCC(=O)Nc2cccc(C)c2)[nH]c1=O | -0.7% | 4.3% | 2.3% | 1.4% | -1.6%
OCCNCCCCOc1ccc(OCc2ccccc2)cc1 | 10.7µM* | 15.8µM* | ? | 3.55µM* | ?
COc1c(-c2ccc(O)cc2)oc2cc(O)cc(O)c2c1=O | -11.3% | nt | 16.3% | 0.4% | -6.7%
COc1ccc(/C=N/Nc2nc(C(=O)O)cs2)cc1 | 0.675µM* | nt | 5.8% | ? | ?

Compound activity: PubChem, National Center for Advancing Translational Sciences (NCATS)
